In PubChem BioAssay AID1159580 (chemical genetic matrix, 2015):
“And” between values parts separate entries of the source, which are not always exact repeats. Identical values can stand only once. In all, about 5,500 compounds went through this assay and about 2,000 (36%) were called active. Not shown: some 18% with an inconclusive outcome. Rule as the data show it: active = normalized growth mostly below about 0.91 (no sharp cut-off); inconclusive = no clear call, values can overlap the other calls; inactive = mostly above about 0.92. The list shows a part of the results.

Assay: chemical genetic growth profiling, strain panel (AID 1159580);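 also: tested at 20 µM; growth read once vehicle control cultures reached saturation at 30 °C; 1 = growth at the plate median or of vehicle wells; lower values mean less growth of the strain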
Settings: S. cerevisiae deletion strains, growth OD

Measured: normalized growth

C=C1c2cccc(O)c2C(O)=C2C(=O)[C@]3(O)C(O)=C(C(N)=O)C(=O)[C@@H](N(C)C)[C@@H]3[C@@H](O)[C@H]12
inactive: locus YAL013W, strain DEP1, hits give low values 0.997 | locus YAL021C, strain ccr4, hits give low values 1.02 | locus YAL026C, strain drs2, hits give low values 1.01 | locus YAL030W, strain snc1, hits give low values 1.01 | locus YBL061C, strain skt5, hits give low values 1.01 | locus YBR009C, strain hhf1, hits give low values 1 | locus YBR021W, strain FUR4, hits give low values 1.01 | locus YBR023C, strain chs3, hits give low values 1 | locus YBR171W, strain sec66, hits give low values 1.02 | locus YBR229C, strain ROT2, hits give low values 0.987 | locus YBR231C, strain swc5, hits give low values 1.02 | locus YBR279W, strain paf1, hits give low values 1.01 | locus YCL011C, strain gbp2, hits give low values 1.01 | locus YCL016C, strain dcc1, hits give low values 1.02 | locus YCL029C, strain bik1, hits give low values 0.965 | locus YCL061C, strain MRC1, hits give low values 1.02 | locus YCL069W, strain vba3, hits give low values 1.01 | locus YCR088W, strain abp1, hits give low values 0.997 | locus YDL005C, strain med2, hits give low values 1.02 | locus YDL035C, strain GPR1, hits give low values 0.98 | locus YDL040C, strain nat1, hits give low values 1.02 | locus YDL074C, strain BRE1, hits give low values 0.962 | locus YDL101C, strain DUN1, hits give low values 0.978 | locus YDL134C, strain PPH21, hits give low values 1.01 | locus YDL185W, strain tfp1, hits give low values 0.925 | locus YDL192W, strain arf1, hits give low values 0.971 | locus YDR001C, strain nth1, hits give low values 1.01 | locus YDR069C, strain doa4, hits give low values 1.01 | locus YDR101C, strain arx1, hits give low values 0.957 | locus YDR137W, strain rgp1, hits give low values 0.927 | locus YDR150W, strain NUM1, hits give low values 0.99 | locus YDR159W, strain sac3, hits give low values 1.01 | locus YDR162C, strain NBP2, hits give low values 0.981 | locus YDR195W, strain ref2 0.997 | locus YDR297W, strain sur2, hits give low values 1.01 | locus YDR318W, strain mcm21, hits give low values 0.975 | locus YDR334W, strain swr1, hits give low values 1.01 | locus YDR335W, strain msn5, hits give low values 1.01 | locus YDR388W, hits give low values 0.991 | locus YDR392W, strain spt3, hits give low values 0.957 | locus YDR502C, strain sam2, hits give low values 1 | locus YEL003W, strain gim4, hits give low values 1 | locus YEL037C, strain rad23, hits give low values 1.01 | locus YEL061C, strain CIN8 (second series), hits give low values 1.01 | locus YEL061C, strain CIN8, hits give low values 0.988 | locus YER015W, strain faa2, hits give low values 0.991 | locus YER016W, strain bim1, hits give low values 0.946 | locus YER110C, hits give low values 0.997 | locus YER111C, strain swi4, hits give low values 1.01 | locus YER155C, strain BEM2 (second series), hits give low values 0.966 | locus YER155C, strain BEM2, hits give low values 1.01 | locus YER167W, strain BCK2, hits give low values 0.992 | locus YFR010W, strain ubp6, hits give low values 1.02 | locus YGL078C, strain dbp3, hits give low values 0.993 | locus YGL086W, strain mad1, hits give low values 0.993 | locus YGL167C, strain pmr1, hits give low values 1.02 | locus YGL173C, strain kem1, hits give low values 1.01 | locus YGL227W, strain vid30, hits give low values 1.01 | locus YGL240W, strain doc1, hits give low values 1.03 | locus YGL248W, strain PDE1, hits give low values 0.979 | locus YGL253W, strain hxk2, hits give low values 1.01 | locus YGR078C, strain PAC10, hits give low values 0.928 | locus YGR135W, strain pre9, hits give low values 0.987 | locus YGR229C, strain SMI1, hits give low values 0.947 | locus YGR252W, strain gcn5, hits give low values 1.11 | locus YHR013C, strain ard1, hits give low values 1.02 | locus YHR027C, strain rpn1, hits give low values 1.01 | locus YHR030C, strain SLT2, hits give low values 0.994 and 0.979 | locus YHR079C, strain IRE1 (second series), hits give low values 0.982 | locus YHR079C, strain IRE1, hits give low values 0.978 | locus YHR094C, strain hxt1, hits give low values 0.992 | locus YHR129C, strain ARP1, hits give low values 0.982 | locus YHR142W, strain chs7, hits give low values 1.05 | locus YHR200W, strain rpn10, hits give low values 0.97 | locus YIL066C, strain RNR3, hits give low values 0.948 | locus YIL073C, strain SPO22, hits give low values 0.945 | locus YIL125W, strain kgd1, hits give low values 0.989 | locus YIR030C, strain dcg1, hits give low values 1 | locus YJL092W, strain hpr5, hits give low values 1.01 | locus YJL095W, strain BCK1 (second series), hits give low values 1.02 | locus YJL095W, strain BCK1, hits give low values 0.899 and 0.972 | locus YJL115W, strain asf1, hits give low values 1.03 | locus YJL129C, strain trk1, hits give low values 1.04 | locus YJL134W, strain LCB3, hits give low values 0.992 | locus YJL154C, strain vps35, hits give low values 1.04 | locus YJL164C, strain tpk1, hits give low values 0.983 | locus YJL166W, strain qcr8, hits give low values 1.02 | locus YJL168C, strain set2, hits give low values 0.982 | locus YJL187C, strain SWE1 (second series), hits give low values 0.929 | locus YJR043C, strain POL32, hits give low values 0.923 | locus YJR066W, strain TOR1, hits give low values 0.913
